In general, AC50 refers to the midpoint of the concentration-response curve, whichever way the signal moves.

A short description of test [1]: ATG_PBREM_CIS: Attagene CIS-FACTORIAL HepG2 Assay for human Phenobarbital-responsive Enhancer Module (PBREM) (AID 2282955). The following applies: HepG2 PBREM cis-reporter, Attagene multiplexed transcription; actives raise or lower the signal. The method, boiled down:
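Readout: reporter mRNA, fluorescent RT-PCR fragments separated by capillary electrophoresis. System: HepG2 transiently transfected with cis-regulated reporter units. Exposure: 24 h. Analysis: bidirectional, DMSO baseline.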

Test [2] addresses Paired box protein Pax-6 (Homo sapiens) (UniProt P26367). Nature of the test: ATG_Pax6_CIS: Attagene CIS-FACTORIAL HepG2 Assay for human Paired Box 6 (PAX6) (AID 2282956). The settings on record: HepG2 CIS-FACTORIAL PAX6 reporter transcription, RNA readout; actives raise or lower the signal. In short, it runs like this: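 DMSO-referenced bidirectional fits of reporter mRNA fluorescence; HepG2 with transient cis-promoter MRTUs, 24 h post-dose, RT-PCR plus capillary electrophoresis detection.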

A short description of test [3]: ATG_PXRE_CIS: Attagene CIS-FACTORIAL HepG2 Assay for human Pregnane X Receptor Element (PXRE) (AID 2282957). The settings on record: HepG2 Attagene CIS-FACTORIAL PXRE reporter, mRNA; actives raise or lower the signal. In short, it runs like this:
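Read-out: fluorescence of reporter-specific RT-PCR products resolved by capillary electrophoresis, fitted bidirectionally relative to DMSO. Human HepG2 liver cells carried transfected cis-promoter reporter units and were exposed to chemicals for 24 h.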

Test [4] can be described thus: ATG_Sox_CIS: Attagene CIS-FACTORIAL HepG2 Assay for human SRY-box transcription factor (SOX) (AID 2282960). The settings on record: HepG2 Attagene cis-factorial SOX reporter, mRNA; actives raise or lower the signal. In short, it runs like this:
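Using transiently transfected HepG2 cells, reporter transcription driven by cis elements was assessed 24 h after dosing. Signal was fluorescence of capillary-separated RT-PCR products, with DMSO defining baseline activity.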

For test [5], the target named is Transcription factor Sp1 (Homo sapiens) (UniProt P08047). Description: ATG_Sp1_CIS: Attagene CIS-FACTORIAL HepG2 Assay for human Specificity Protein 1 (Sp1) (AID 2282961). The following applies: HepG2 Sp1 cis-reporter transcription, actives raise or lower the signal. The method, boiled down: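 After transient transfection of HepG2 cells with cis-promoter reporter units and 24 h chemical treatment, reporter transcripts were quantified by RT-PCR and capillary electrophoresis fluorescence. Gain- and loss-of-signal fitted against DMSO.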
Transcription factor Sp1 (Homo sapiens), sequence (P08047 whole entry, looked up): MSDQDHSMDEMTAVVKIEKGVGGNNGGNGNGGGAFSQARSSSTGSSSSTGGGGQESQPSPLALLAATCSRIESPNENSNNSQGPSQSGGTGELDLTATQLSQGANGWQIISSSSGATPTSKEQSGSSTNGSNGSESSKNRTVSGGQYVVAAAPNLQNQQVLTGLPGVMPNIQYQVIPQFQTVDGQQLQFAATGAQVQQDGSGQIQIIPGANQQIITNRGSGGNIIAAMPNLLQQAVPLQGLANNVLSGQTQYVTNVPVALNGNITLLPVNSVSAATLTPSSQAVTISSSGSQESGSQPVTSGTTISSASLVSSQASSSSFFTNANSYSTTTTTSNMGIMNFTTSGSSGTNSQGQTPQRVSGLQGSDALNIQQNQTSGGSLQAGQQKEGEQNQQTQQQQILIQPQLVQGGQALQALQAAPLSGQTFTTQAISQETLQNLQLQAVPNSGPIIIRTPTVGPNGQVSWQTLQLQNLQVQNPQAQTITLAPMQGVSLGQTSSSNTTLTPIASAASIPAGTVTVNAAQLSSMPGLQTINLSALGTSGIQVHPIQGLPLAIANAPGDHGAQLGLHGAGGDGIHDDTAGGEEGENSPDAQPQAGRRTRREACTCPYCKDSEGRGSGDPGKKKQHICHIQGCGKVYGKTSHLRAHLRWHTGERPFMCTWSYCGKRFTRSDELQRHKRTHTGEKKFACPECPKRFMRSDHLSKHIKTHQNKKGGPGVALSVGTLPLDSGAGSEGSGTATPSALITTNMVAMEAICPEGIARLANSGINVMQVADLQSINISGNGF

Test [6] in a line: ATG_SREBP_CIS: Attagene CIS-FACTORIAL HepG2 Assay for human Sterol Regulatory Element Binding (SREBP) (AID 2282962). The settings on record: HepG2 Attagene cis-factorial SREBP reporter, mRNA; actives raise or lower the signal. The method, boiled down:
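In this cis-format assay, HepG2 liver cells express reporters controlled by promoter elements responsive to native transcription factors. Exposure lasts 24 h; reporter mRNA fluorescence from capillary electrophoresis gives the signal, fitted bidirectionally against DMSO.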

In test [7] the target is Signal transducer and activator of transcription 3 (Homo sapiens) (UniProt P40763). Description: ATG_STAT3_CIS: Attagene CIS-FACTORIAL HepG2 Assay for human Signal Transducer and Activator of Transcription 3 (STAT3) (AID 2282963). The settings on record: HepG2, Attagene cis-factorial STAT3 reporter transcription; actives raise or lower the signal. In short, it runs like this: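 Cis-factorial format: endogenous transcription factors in HepG2 drive transfected reporter units. After 24 h treatment, reporter RNA was reverse-transcribed, amplified, FAM-labelled and HpaI-digested before CE analysis; activity scored in both directions against DMSO.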
Signal transducer and activator of transcription 3 (Homo sapiens), sequence (P40763 whole entry, looked up): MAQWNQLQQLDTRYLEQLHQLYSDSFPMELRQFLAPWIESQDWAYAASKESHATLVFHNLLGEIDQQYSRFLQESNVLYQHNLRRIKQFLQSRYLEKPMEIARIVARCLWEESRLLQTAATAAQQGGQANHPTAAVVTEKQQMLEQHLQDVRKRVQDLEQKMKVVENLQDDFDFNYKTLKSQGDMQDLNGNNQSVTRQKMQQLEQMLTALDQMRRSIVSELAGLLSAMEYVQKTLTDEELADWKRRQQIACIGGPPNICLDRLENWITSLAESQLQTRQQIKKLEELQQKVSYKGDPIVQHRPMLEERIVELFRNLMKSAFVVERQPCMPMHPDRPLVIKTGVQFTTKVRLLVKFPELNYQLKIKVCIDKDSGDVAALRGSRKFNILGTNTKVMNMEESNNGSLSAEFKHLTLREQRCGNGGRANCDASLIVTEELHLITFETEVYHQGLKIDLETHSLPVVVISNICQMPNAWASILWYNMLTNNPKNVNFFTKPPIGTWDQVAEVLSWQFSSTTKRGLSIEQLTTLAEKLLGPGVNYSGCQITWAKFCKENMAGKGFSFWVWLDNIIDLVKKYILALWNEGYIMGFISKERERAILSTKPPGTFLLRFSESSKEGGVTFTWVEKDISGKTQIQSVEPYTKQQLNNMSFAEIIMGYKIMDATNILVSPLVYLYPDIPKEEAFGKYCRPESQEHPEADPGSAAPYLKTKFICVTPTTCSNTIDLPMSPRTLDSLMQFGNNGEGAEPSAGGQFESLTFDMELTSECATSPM

Test [8] can be described thus: ATG_TA_CIS: Attagene CIS-FACTORIAL HepG2 Assay for human TA Basal Promoter (AID 2282964). The following applies: HepG2 Attagene CIS-factorial TA basal promoter reporter; actives raise or lower the signal. The method, boiled down: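 Multiplexed mRNA reporter assay, HepG2, 24 h. Reporter cDNA amplified, 6-FAM primer-extended, HpaI-cut, CE-sized; DMSO = negative control and baseline.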

Test [9] can be described thus: ATG_TCF_b_cat_CIS: Attagene CIS-FACTORIAL HepG2 Assay for human T-Cell-Factor with beta-catenin (TCF/b-cat) (AID 2282965). The following applies: HepG2 TCF/beta-catenin cis-reporter transcription, actives raise or lower the signal. The method, boiled down:
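Endogenous TCF/LEF activity read as reporter transcript level via RT-PCR and capillary electrophoresis fluorescence in transfected HepG2, 24 h exposure; gain or loss of signal fitted against DMSO controls.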

Test [10] can be described thus: ATG_TAL_CIS: Attagene CIS-FACTORIAL HepG2 Assay for human TAL Basal Promoter (AID 2282966).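 Further: background control endpoint measuring basal TAL promoter reporter mRNA not a specific factor.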 The following applies: HepG2 Attagene cis-factorial TAL promoter reporter; actives raise or lower the signal. The method, boiled down: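 HepG2, transient MRTU transfection, 24 h compound exposure; RNA → oligo(dT) RT → PCR → 6-FAM primer extension → HpaI digest → CE fluorescence. Bidirectional curve fit vs DMSO. Background-control readout.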

Test [11] can be described thus: ATG_TGFb_CIS: Attagene CIS-FACTORIAL HepG2 Assay for human Transforming Growth Factor (TGF) (AID 2282967). The following applies: HepG2 Attagene CIS TGFb reporter, mRNA transcription; actives raise or lower the signal. In short, it runs like this: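 Transcript-level reporter readout: HepG2 transfectants, 24 h exposure, RNA to cDNA, reporter-specific PCR, fluorescent primer extension, capillary sizing against ROX standards. Gain- or loss-of-signal relative to DMSO.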

Test [12] can be described thus: ATG_VDRE_CIS: Attagene CIS-FACTORIAL HepG2 Assay for human Vitamin D Receptor Element (VDRE) (AID 2282968). The settings on record: HepG2 VDRE cis-reporter transcription, actives raise or lower the signal. In short, it runs like this: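 Measures endogenous factor activity through cis-element-driven reporter transcripts in transiently transfected HepG2. Cells are treated 24 h; reporter mRNA is quantified by RT-PCR and capillary electrophoresis; fitting is bidirectional.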

Test [13] concerns the target Nuclear receptor subfamily 1 group I member 3 (Homo sapiens) (UniProt Q14994). Description: ATG_CAR_TRANS: Attagene TRANS-FACTORIAL HepG2 Assay for human Constitutive Androstane Receptor (CAR) (AID 2282969; active means hit-call score of the fitted dose curve at least 0.9, where 1 is the maximum;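 further: activators raise reporter mRNA above DMSO so AC50 marks induction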). The following applies: HepG2 Attagene TRANS-FACTORIAL CAR reporter. In short, it runs like this: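 Signal is reporter mRNA induction relative to DMSO, measured 24 h after dosing by RT-PCR with fluorescent primer extension and capillary electrophoresis. Human HepG2 liver cells carried transiently transfected chimeric NR-Gal4/GAL4-UAS reporter constructs.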

In test [14] the target is X-box-binding protein 1 (Homo sapiens) (UniProt P17861). Nature of the test: ATG_Xbp1_CIS: Attagene CIS-FACTORIAL HepG2 Assay for human X-box Binding Protein 1 (XBP1) (AID 2282972). The settings on record: HepG2 XBP1 cis-element reporter, Attagene multiplex; actives raise or lower the signal. The method, boiled down:
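Changes in reporter transcript abundance, read by RT-PCR and capillary electrophoresis, reflect endogenous transcription factor activity. Transfected HepG2 cells received compound for 24 hours; DMSO defined baseline for bidirectional analysis.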

Test [15] in a line: ATG_GAL4_TRANS: Attagene TRANS-FACTORIAL HepG2 Assay for GAL4 (Internal Marker) (AID 2282976; active means hit-call score of the fitted dose curve at least 0.9, where 1 is the maximum). The following applies: HepG2 Attagene TRANS GAL4 internal marker reporter. The method, boiled down:
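RT-PCR/capillary electrophoresis readout of reporter mRNA. HepG2, transient MRTU transfection (GAL4-UAS reporters), 24 h compound exposure. Background-control endpoint, positive direction vs DMSO baseline.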

The nature of test [16]: ATG_PPRE_CIS: Attagene CIS-FACTORIAL HepG2 Assay for human Peroxisome Proliferator-activated Response Element (PPRE) (AID 2282958). The following applies: HepG2 PPRE cis-element reporter, Attagene transcription factor profiling; actives raise or lower the signal. In short, it runs like this: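 After human HepG2 hepatoma cells were transiently transfected with cis-promoter reporter constructs, they were exposed to test chemicals for 24 hours. Reporter RNA was then reverse-transcribed, PCR-amplified, FAM-labeled, HpaI-digested and quantified by capillary electrophoresis.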

The nature of test [17]: ATG_RORE_CIS: Attagene CIS-FACTORIAL HepG2 Assay for human RAR-related Orphan Receptor Element (RORE) (AID 2282959). The settings on record: HepG2 Attagene cis-factorial RORE reporter, mRNA; actives raise or lower the signal. The method, boiled down:
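Measured here: transcript induction of a cis-regulated reporter in HepG2 cells transiently transfected via FuGene 6. After 24 h, RNA was processed by RT-PCR and fluorescent capillary electrophoresis; DMSO defined baseline activity.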

The target in test [18] is Estrogen receptor (Homo sapiens) (UniProt P03372). Description: ATG_ERa_TRANS: Attagene TRANS-FACTORIAL HepG2 Assay for human Estrogen Receptor alpha (ERa) (AID 2282970; active means hit-call score of the fitted dose curve at least 0.9, where 1 is the maximum). The settings on record: HepG2 Attagene TRANS ERa GAL4 reporter, mRNA. In short, it runs like this:
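Reporter mRNA induction after 24 hours, detected by fluorescent RT-PCR and capillary electrophoresis, gives the read-out. Cells are HepG2 transiently transfected with GAL4-UAS reporter transcription units responding to chimeric NR-Gal4. Activity is taken as gain of signal over DMSO baseline.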

Test [19] in a line: ATG_M_19_TRANS: Attagene TRANS-FACTORIAL HepG2 Assay for M19 Transcription Factor (Internal Marker) (AID 2282974; active means hit-call score of the fitted dose curve at least 0.9, where 1 is the maximum). The following applies: HepG2 Attagene TRANS-FACTORIAL M19 internal marker reporter. In short, it runs like this:
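Gain-of-signal in reporter mRNA, relative to DMSO, was scored from capillary electrophoresis fluorescence. HepG2 cells carried transiently transfected multiple reporter transcription units and were incubated with test chemicals for 24 h.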

Test [20] has as its target Steroid hormone receptor ERR1 (Homo sapiens) (UniProt P11474). Description: ATG_ERRa_TRANS: Attagene TRANS-FACTORIAL HepG2 Assay for human Estrogen-Related Receptor alpha (ERRa) (AID 2282971; active means hit-call score of the fitted dose curve at least 0.9, where 1 is the maximum). The settings on record: HepG2 Attagene TRANS reporter, ERRa transactivation. The method, boiled down:
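Transfected HepG2, 24 h dosing, ERRa-Gal4 chimera driving GAL4-UAS reporter. Readout: reporter mRNA via RT-PCR plus capillary electrophoresis (fluorescence). Positive direction vs DMSO control.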

Inconclusive results are not listed. The source made the active and inactive calls. How the source made its calls, unless noted: active means hit-call score of the fitted dose curve at least 0.9, where 1 is the maximum; inactive means score below 0.9.

Paired box protein Pax-6 (Homo sapiens), sequence (P26367 whole entry, looked up): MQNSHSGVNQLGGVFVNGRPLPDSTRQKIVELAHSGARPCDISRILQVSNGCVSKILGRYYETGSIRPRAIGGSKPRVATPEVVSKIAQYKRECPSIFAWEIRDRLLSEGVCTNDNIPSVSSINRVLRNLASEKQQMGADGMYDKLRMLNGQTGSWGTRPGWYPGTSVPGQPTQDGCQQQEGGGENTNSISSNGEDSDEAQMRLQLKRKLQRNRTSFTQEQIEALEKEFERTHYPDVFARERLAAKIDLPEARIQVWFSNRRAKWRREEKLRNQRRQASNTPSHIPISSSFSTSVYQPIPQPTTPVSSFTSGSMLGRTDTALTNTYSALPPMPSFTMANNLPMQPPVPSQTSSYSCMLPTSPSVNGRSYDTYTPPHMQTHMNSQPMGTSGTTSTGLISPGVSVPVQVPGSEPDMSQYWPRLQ
X-box-binding protein 1 (Homo sapiens), sequence (P17861 whole entry, looked up): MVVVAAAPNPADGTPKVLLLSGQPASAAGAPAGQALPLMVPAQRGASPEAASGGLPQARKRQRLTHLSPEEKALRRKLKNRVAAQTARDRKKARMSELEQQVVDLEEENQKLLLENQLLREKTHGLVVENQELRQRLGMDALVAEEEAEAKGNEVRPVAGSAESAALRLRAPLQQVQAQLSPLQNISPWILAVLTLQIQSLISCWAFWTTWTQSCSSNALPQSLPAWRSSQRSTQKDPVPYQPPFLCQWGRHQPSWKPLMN
Nuclear receptor subfamily 1 group I member 3 (Homo sapiens), sequence (Q14994 whole entry, looked up, the tested form may be a part): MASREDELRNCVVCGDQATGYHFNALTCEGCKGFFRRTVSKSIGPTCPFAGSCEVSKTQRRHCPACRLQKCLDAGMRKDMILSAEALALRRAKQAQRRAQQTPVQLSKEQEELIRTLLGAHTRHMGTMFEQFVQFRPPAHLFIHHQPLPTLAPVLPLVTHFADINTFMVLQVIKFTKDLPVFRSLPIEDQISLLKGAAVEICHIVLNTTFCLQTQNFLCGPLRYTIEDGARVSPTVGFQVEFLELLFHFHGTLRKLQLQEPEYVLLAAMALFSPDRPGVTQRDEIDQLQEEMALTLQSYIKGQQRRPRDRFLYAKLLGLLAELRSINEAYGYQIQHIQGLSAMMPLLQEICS
Estrogen receptor (Homo sapiens), sequence (P03372 whole entry, looked up, the tested form may be a part): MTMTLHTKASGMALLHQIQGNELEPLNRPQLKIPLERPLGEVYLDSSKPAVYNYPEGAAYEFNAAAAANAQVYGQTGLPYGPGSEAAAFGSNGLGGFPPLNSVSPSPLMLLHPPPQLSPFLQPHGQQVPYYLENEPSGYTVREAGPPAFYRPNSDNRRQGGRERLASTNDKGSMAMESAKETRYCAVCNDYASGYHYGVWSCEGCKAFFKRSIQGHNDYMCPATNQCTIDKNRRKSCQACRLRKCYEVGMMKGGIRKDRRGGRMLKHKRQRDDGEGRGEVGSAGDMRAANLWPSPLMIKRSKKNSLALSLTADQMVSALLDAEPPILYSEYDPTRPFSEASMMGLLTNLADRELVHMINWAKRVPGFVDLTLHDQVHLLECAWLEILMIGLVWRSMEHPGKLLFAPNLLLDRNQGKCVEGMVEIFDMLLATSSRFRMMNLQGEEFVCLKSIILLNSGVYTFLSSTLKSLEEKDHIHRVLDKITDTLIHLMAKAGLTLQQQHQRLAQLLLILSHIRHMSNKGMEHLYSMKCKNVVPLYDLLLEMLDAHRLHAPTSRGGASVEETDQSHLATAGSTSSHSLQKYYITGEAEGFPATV
Steroid hormone receptor ERR1 (Homo sapiens), sequence (P11474 whole entry, looked up, the tested form may be a part): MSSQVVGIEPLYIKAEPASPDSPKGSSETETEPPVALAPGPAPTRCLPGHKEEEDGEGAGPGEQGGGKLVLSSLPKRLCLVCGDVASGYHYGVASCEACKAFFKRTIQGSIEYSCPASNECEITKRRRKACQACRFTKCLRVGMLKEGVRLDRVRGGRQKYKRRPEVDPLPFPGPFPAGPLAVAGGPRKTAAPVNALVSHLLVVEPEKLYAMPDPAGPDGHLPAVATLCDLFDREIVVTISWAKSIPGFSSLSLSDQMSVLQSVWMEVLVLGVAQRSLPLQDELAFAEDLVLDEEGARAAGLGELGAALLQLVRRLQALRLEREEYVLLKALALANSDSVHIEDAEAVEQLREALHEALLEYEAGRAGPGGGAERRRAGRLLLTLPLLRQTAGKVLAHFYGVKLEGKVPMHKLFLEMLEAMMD

Turning to `O=S(=O)(O)c1cc(S(=O)(=O)O)c2c(N=Nc3ccccc3)c(O)ccc2c1`, the outcome in test [1], in test [2], in [3], in test [4], in [5] and in test [6] was inactive. Also, the compound was classed as inactive in test [7], in test [8], in test [9], in test [10], in [11] and in test [12]. Also, the outcome in test [13], in [14] and in [15] was inactive.
On to `O=c1cc[nH]cc1`, for which the result in test [1], in [2], in [16], in [17], in [4] and in test [6] was inactive. Further, the call in [8], in test [12] and in [14] was inactive. In addition, the AC50 in test [3] was 21 µM (active).
As for `COc1ccc(N)c(C)c1`, the AC50 in test [1] was 181 µM (active); in [3], 27.3 µM (active); in test [9], 169 µM (active); in test [12], 100 µM (active); in test [18], 56.5 µM (active). Besides, the compound was called inactive in test [2], in test [17], in test [4], in test [5], in test [6] and in test [7]. The compound was classed as inactive in [8], in test [10], in test [11], in test [13], in test [14] and in test [19].
As to `C=CCOCC(O)CO` (stereo not drawn), the result in test [1], in test [2], in [3], in test [17], in test [4] and in test [5] was inactive. For the same compound, the call in [7], in test [8], in test [10], in [11], in test [12] and in test [14] was inactive. In addition, the compound was classed as inactive in test [15].
Take `CCCC1CCC(=O)CC1`: the outcome in test [1], in [2], in test [17], in test [4], in test [6] and in test [7] was inactive. Further, the outcome in [8], in test [9], in test [10], in [11], in [12] and in test [18] was inactive. In addition, the compound was called inactive in test [14] and in test [19].
For the compound `Nc1ccc(N)c([N+](=O)[O-])c1`, the result in test [1], in test [2], in test [3], in [4], in [5] and in [6] was inactive. For the same compound, the result in [7], in test [8], in [9], in [10], in test [11] and in test [13] was inactive. The compound was classed as inactive in test [14], in [19] and in test [15]. Besides, the AC50 in test [18] is 37.8 µM (active) [middle of 5 runs].
In the case of `CC(=O)OCC=C(C)CCC=C(C)CCC=C(C)C`, the concentration at half-maximal activity (AC50) is 63.8 µM (active) in test [2]; 9.61 µM (active) in [3]; 164 µM (active) in [17]; 162 µM (active) in test [4]; 100 µM (active) in test [8]; 148 µM (active) in [9]. Further, the AC50 in [10] was 100 µM (active); in [18] it was 9.02 µM (active); in test [14], 151 µM (active). The compound was called inactive in [16], in test [5], in [6], in test [7], in [11] and in [12]. Further, the call in [13] and in test [20] was inactive.
As to `CCC(CC)CO`, the outcome in test [1], in test [2], in test [16], in test [17], in test [4] and in test [5] was inactive. The result in [6], in [8], in test [9], in test [10], in test [11] and in test [12] was inactive. Also, the call in [18], in test [14], in test [19] and in [15] was inactive.

Source of the values: PubChem BioAssay (EPA / NIEHS).
